The source of these data is PubChem BioAssay.

Experiment [1] in a line: inhibitors of TNFa-induced NFkB p65 translocation, primary screen, imaging, HUVEC, MLSMR starter and 10KST1 sets (AID 438;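 active = inhibition above 20% together with a positive visual image hit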;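 also: compound added about 3h40 before a 20 min TNFalpha stimulation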;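 as to inhibition: signal is the nuclear over cytoplasmic p65 intensity ratio per well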). The settings on record: HUVEC TNFa-induced p65 nuclear translocation; cell count: measured here: nuclei count (cytotoxicity indicator), at 2.08 µM; inhibition: at 2 µM, stronger effect = higher value, 0% TNFa-plus-vehicle, 100% no-TNFa wells.
Experiment [2] can be described thus: inhibitors of mutant huntingtin aggregation, primary screen, imaging, exon1htt(103Q)mCFP cells, high-content imaging (AID 483;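 active = visual image review flags a hit and inhibition of aggregation exceeds 20%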;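 also: compound exposure lasted 3 days before fixation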;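 as to nuclei count: percent of the per-plate median nuclei count of sample wells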). The settings on record: exon1htt(103Q)mCFP cell line, aggregate imaging, at 2 µM; inhibition of aggregation: stronger effect = higher value; nuclei count: measured here: cell count, toxicity.
A short description of experiment [3]: inhibitors of E-selectin induction by TNFa, primary screen, imaging, HUVEC, immunofluorescence, MLSMR starter and 10KST1 sets (AID 487).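 As to inhibition: signal is fraction of cell area covered by stained E-selectin grains.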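 As to nuclei count: 100% = median nuclei count of all wells on the same plate.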 The settings on record: HUVEC TNFalpha-induced E-selectin immunofluorescence imaging, at 2 µM; inhibition: stronger effect = higher value; nuclei count: measured here: cell number, toxicity.
Experiment [4] concerns the target Voltage-gated potassium channel subunit beta-2 (Rattus norvegicus) (UniProt P62483). The experiment can be described thus: KvBeta enzyme negative modulators, primary screen, biochemical, NADPH fluorescence (AID 622;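 active = fluorescence slope higher than the sample average by over 3 SD, cut at about -0.22 in these data, passing the limit was not always enough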;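 also: slope of raw intensity against log time taken from 70 to 1610 s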). The settings on record: recombinant KvBeta, 4-cyanobenzaldehyde reduction, at 10 µM, stronger effect = higher value.
For experiment [5] the target is unchanged. The experiment can be described thus: KvBeta positive modulators, primary screen, biochemical, NADPH fluorescence (AID 623;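 active = NADPH fluorescence slope more negative than the mean of all samples by about 3 SD, 99.7% confidence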;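 also: fluorescence intensity change per second fitted from 20 to 320 s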). The settings on record: Recombinant KvBeta, NADPH fluorescence decrease slope, 10 min; at 10 µM; stronger effect = lower value.
The target in experiment [6] is Alpha-2C adrenergic receptor (Homo sapiens) (UniProt P18825). Briefly: modulators of alpha2C/GIRK thallium flux, primary screen, cell-based, HEK293 alpha2C/GIRK1/2 (AID 624;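 active = fluorescence slope after compound addition differing from the mean of all screened samples at 99.7% confidence, in either direction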;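 also: slope of fluorescence ratio to pre-addition baseline per second over 15 to 24 s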). The settings on record: thallium flux BTC fluorescence, at 10 µM, actives lie on both sides.
The nature of experiment [7]: inhibitors of Sendai virus-induced IRF3 signaling, primary screen, TLR/RLR signaling modifier project, cell-based, Sendai virus stimulus, luciferase, 10K MLSCN set (AID 602276;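 active = inhibition at or above 50% at 10 µM; inactive = inhibition below 50%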;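 also: firefly luciferase from ISG56 promoter only with Renilla not read in this screen; 0% = Sendai virus plus DMSO and 100% = medium plus DMSO without virus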). The settings on record: HEK293 RL24 IRF3 luciferase reporter, at 10 µM, stronger effect = higher value. For orientation: In a reporter assay the amount or activity of a reporter protein is the signal.
The nature of experiment [8]: inhibitors of poly I:C-induced TLR3 signaling, primary screen, cell-based, poly I:C stimulus, luciferase, 10K MLSCN set (AID 602277;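 active = inhibition of the reporter signal at or above 50%; inactive = inhibition below 50%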). The settings on record: HEK293-TLR3 RL24 IRF3 luciferase reporter, at 10 µM, stronger effect = higher value.

The structures appear in SMILES notation. Calls of active or inactive are those of the source.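 The calls were made as follows, unless noted: active = visually confirmed hit in the image check and inhibition above 20%; inconclusive = visually confirmed hit but inhibition not above 20%; inactive = no visual hit in the image check.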

Usually inhibition stands for the change of the read-out against control, counted positive when it falls.

Chain of Alpha-2C adrenergic receptor (Homo sapiens) (P18825 whole entry, looked up): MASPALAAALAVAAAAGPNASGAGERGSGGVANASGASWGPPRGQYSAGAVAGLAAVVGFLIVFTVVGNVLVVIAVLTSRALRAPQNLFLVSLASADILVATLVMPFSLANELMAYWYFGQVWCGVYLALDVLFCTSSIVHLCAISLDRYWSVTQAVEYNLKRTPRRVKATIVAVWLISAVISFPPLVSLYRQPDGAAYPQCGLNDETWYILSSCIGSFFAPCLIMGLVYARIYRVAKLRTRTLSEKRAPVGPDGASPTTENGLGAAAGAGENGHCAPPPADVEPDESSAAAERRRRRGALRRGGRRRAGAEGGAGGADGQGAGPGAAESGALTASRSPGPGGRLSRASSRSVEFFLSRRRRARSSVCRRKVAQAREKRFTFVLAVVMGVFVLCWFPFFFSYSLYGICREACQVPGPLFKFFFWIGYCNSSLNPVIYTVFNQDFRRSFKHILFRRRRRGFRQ
Chain of Voltage-gated potassium channel subunit beta-2 (Rattus norvegicus) (P62483 whole entry, looked up): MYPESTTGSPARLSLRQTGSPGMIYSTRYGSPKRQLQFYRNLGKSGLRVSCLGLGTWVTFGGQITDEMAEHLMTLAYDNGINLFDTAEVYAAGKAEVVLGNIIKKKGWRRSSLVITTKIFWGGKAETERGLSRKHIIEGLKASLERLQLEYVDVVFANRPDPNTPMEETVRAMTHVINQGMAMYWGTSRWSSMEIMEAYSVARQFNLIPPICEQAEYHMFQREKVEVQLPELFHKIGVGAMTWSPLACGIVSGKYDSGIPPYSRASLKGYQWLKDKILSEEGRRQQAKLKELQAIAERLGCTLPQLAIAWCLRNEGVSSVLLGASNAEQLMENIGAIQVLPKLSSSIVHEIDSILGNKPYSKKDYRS

For `CC(=O)O[C@H]1CSC[C@H]1NC(=O)c1ccccc1`, in experiment [1], the cell count was found to be 467. Also, the inhibition in experiment [1] was 10.9% (inactive); in experiment [3], 21.9% (inactive); in experiment [7] it was 16.6% (inactive); in experiment [8], 16.9% (inactive). The inhibition of aggregation in experiment [2] is 9.1% (inactive). For the same compound, the nuclei count came to 96.2% in experiment [2] and 111% in experiment [3]. The fluorescence slope in experiment [4] was -0.509 (inactive). Also, in experiment [5], the NADPH fluorescence slope was -1.7e-05 (inactive). The slope in experiment [6] was 0.00411 (inactive).

Turning to `Cn1cnc(S(=O)(=O)NCc2cccs2)c1`, in experiment [1], the cell count was determined as 417. The inhibition is 10.8% (inactive) in experiment [1], -43.8% (inactive) in experiment [3], -2.25% (inactive) in experiment [7] and 6.69% (inactive) in experiment [8]. Further, the inhibition of aggregation in experiment [2] was -26.8% (inactive). The figures for the nuclei count in experiment [2] and in experiment [3] were 101% and 132%, respectively. Besides, the fluorescence slope in experiment [4] was -0.541 (inactive). The NADPH fluorescence slope in experiment [5] is 3.3e-05 (inactive). Besides, in experiment [6], the slope is 0.00567 (inactive).

For `COc1ccc(N2CC(C(=O)Nc3ccc(F)cc3F)CC2=O)cc1` (centres undefined), the cell count in experiment [1] was determined as 281. In addition, the inhibition in experiment [1] was -3.5% (inactive); in experiment [3], 12% (inactive); in experiment [7] it was 14.4% (inactive); in experiment [8], 20.8% (inactive). Besides, in experiment [2], the inhibition of aggregation is -30.8% (inactive). For the same compound, the nuclei count in experiment [2] amounted to 111%; in experiment [3], 104%. For the same compound, the fluorescence slope in experiment [4] is -0.514 (inactive). For the same compound, the NADPH fluorescence slope in experiment [5] is -1.3e-05 (inactive). For the same compound, in experiment [6], the slope was 0.00428 (inactive).

With `Nc1nnc(C(=O)c2ccccc2N)s1`, the cell count in experiment [1] was 384. Moreover, the inhibition is -5.3% (inactive) in experiment [1], -41.8% (inactive) in experiment [3], -1.19% (inactive) in experiment [7] and -4.86% (inactive) in experiment [8]. The inhibition of aggregation in experiment [2] is -21% (inactive). Further, the nuclei count in experiment [2] was found to be 99.9%; in experiment [3] it was 106%. Also, the fluorescence slope in experiment [4] was -0.438 (inactive). In experiment [5], the NADPH fluorescence slope is -0.000136 (inactive). The slope in experiment [6] is 0.00502 (inactive).

Regarding `COc1cc(OC)c(C2C(C#N)=C(N)OC3=C2C(=O)CC(C)(C)C3)cc1OC` (centres undefined), in experiment [1], the cell count amounted to 407. The inhibition was -2.7% (inactive) in experiment [1], -27.1% (inactive) in experiment [3], -2.62% (inactive) in experiment [7] and 5.85% (inactive) in experiment [8]. In experiment [2], the inhibition of aggregation was 22.2% (inactive). The nuclei count in experiment [2] stood at 88.4%; in experiment [3], 104%. For the same compound, in experiment [4], the fluorescence slope is -0.501 (inactive). The NADPH fluorescence slope in experiment [5] was -3.5e-05 (inactive). In experiment [6], the slope was 0.00648 (inactive).

As to `CC(=O)c1ccc(NS(=O)(=O)c2ccccc2)cc1`, in experiment [1], the cell count was determined as 554. In addition, the inhibition in experiment [1] was -4.8% (inactive); in experiment [3] it was -59.1% (inactive); in experiment [7], -17.2% (inactive); in experiment [8] it was 7.05% (inactive). Further, the inhibition of aggregation in experiment [2] is 0.4% (inactive). Moreover, the nuclei count was 62.8% in experiment [2] and 92.5% in experiment [3]. For the same compound, the fluorescence slope in experiment [4] was -0.467 (inactive). Further, the NADPH fluorescence slope in experiment [5] was 3.9e-05 (inactive). Moreover, the slope in experiment [6] is 0.00323 (inactive).

On to `CN(C)c1ccc(-c2nn3c(-c4ccc(Cl)cc4Cl)nnc3s2)cc1`, for which the cell count in experiment [1] came out at 321. For the same compound, the inhibition in experiment [1] is 2.6% (inactive); in experiment [3], 42.5% (inactive); in experiment [7], -25.6% (inactive); in experiment [8] it was 55.1% (active). Further, the inhibition of aggregation in experiment [2] is -10.5% (inactive). The nuclei count was 98.2% in experiment [2] and 96.6% in experiment [3]. Besides, in experiment [4], the fluorescence slope was -0.552 (inactive). In addition, the NADPH fluorescence slope in experiment [5] was -3.3e-05 (inactive). Besides, the slope in experiment [6] is 0.00528 (inactive).

Take `COc1cccc(-c2nc(CS(=O)(=O)CC(=O)N3CCc4ccccc4C3)c(C)o2)c1`: in experiment [1], the cell count is 813. For the same compound, the inhibition is -17.7% (inactive) in experiment [1], -74.3% (inactive) in experiment [3], 6.4% (inactive) in experiment [7] and 16% (inactive) in experiment [8]. In addition, in experiment [2], the inhibition of aggregation was -2% (inactive). Moreover, the figures for the nuclei count in experiment [2] and in experiment [3] were 93% and 117%, respectively. In addition, the fluorescence slope in experiment [4] is -0.522 (inactive). The NADPH fluorescence slope in experiment [5] is -1.8e-05 (inactive). For the same compound, the slope in experiment [6] was 0.00747 (inactive).

Take `O=C(Nc1ccc2nc(-c3cccs3)[nH]c2c1)c1ccco1`: the cell count in experiment [1] amounted to 334. In addition, the inhibition in experiment [1] was -0.7% (inactive); in experiment [3], -132% (inactive); in experiment [7] it was -35.6% (inactive); in experiment [8], -87.4% (inactive). Besides, the inhibition of aggregation in experiment [2] is 23% (inactive). For the same compound, the nuclei count in experiment [2] came out at 78.8%; in experiment [3] it was 119%. The fluorescence slope in experiment [4] is -0.429 (inactive). For the same compound, the NADPH fluorescence slope in experiment [5] was -7.7e-05 (inactive). In addition, the slope in experiment [6] was 0.00445 (inactive).
